# Results as given in ChEMBL document CHEMBL3988442, “University of Dundee, Small-Polar-MMV Screening Library” (2021).
# In all, about 48,000 compounds went through this assay and about 13,000 (27%) showed an effect of 50% or more. Some of the results follow.
# System: Wolbachia pipientis
# Assay: Anti-Wolbachia Cell-Based Screen
# Type: functional
# Parameters: scale not given: in the data most compounds retested in dose-response had high values
# Conditions: 5 µM
row,SMILES,Percent Effect
1,COc1ccc(S(=O)(=O)NC(=O)COC2CCCC2)cc1,110.1%
2,O=C1CN(C(=O)CSC2CCCc3ccccc32)CCN1 (stereo unspecified),-8.523%
3,CC(C)COC(C)C(=O)NCCNC(=O)C(C)C (stereo unspecified),90.67%
4,COc1ncc(C2(O)CCN(Cc3cccs3)CC2)c(OC)n1.Cl,-7.48%
5,COc1ccccc1N1CCC(CNC(=O)N(C)Cc2ccco2)C1 (stereo unspecified),0.07203%
6,COCCN(Cc1ccc(F)cc1C#N)CC(F)(F)F,-22.68%
7,COCC(=O)N1CC[C@@H](OCC2CC2)[C@@H]1Cc1cccnc1.O=C(O)C(F)(F)F,1.513%
8,Cc1cccc(CN2CCN(C(=O)c3cccnc3O)CC2)c1,-8.356%
9,CCc1ocnc1C(=O)N1CCC(n2cc(-c3ccsc3)nn2)CC1,-3.384%
10,CC[C@H](C)[C@H](NC(=O)c1ccccc1-n1cnnn1)C(=O)OC,39.09%
11,Cc1n[nH]c(C)c1CCCN(C)Cc1c[nH]nc1-c1ccc(F)cc1,-0.8434%
12,C[C@@H]1CN(C(=O)c2cn(CCN3CCCCC3)nn2)C[C@H](C)O1,-14.27%
13,COCCn1ccnc1C1CCN(C(=O)c2cccc(COC)n2)CC1,-13.9%
14,CNC(=O)C1(c2cnccn2)CCCN1C(=O)c1ccc(F)cc1 (stereo unspecified),95.13%
15,Cc1ccc(CNS(=O)(=O)CC2=NC(=O)n3cccc3C2=O)cc1,16.21%
16,CCc1nc(C2CCCN2Cc2nc3ccccc3o2)no1 (stereo unspecified),-3.272%
17,Cc1ccc(CN(Cc2ccncc2)C2CC(C)(C)NC(C)(C)C2)o1.O=C(O)CC(O)(CC(=O)O)C(=O)O,117.7%
18,Cc1nc(C)n(CC2CCCN2CC(=O)Nc2cc(C(C)C)no2)n1 (stereo unspecified),-1.165%
19,CCn1cnnc1CNC(=O)N1CCC(Cc2cccnc2)CC1,3.678%
20,Cc1nnc([C@@H]2CC[C@@H]3[C@@H](CCN3C3CCC3)O2)o1,107.1%
21,CCn1cc(NC(=O)NC(CO)Cc2c[nH]c3ccccc23)cn1 (stereo unspecified),-9.205%
22,Cc1ccccc1N1CCCN(C(=O)CCc2cccnc2)CC1,13.31%
23,Cc1cnc(N2CCC3(CC2)CC3C(=O)NCC2CC2)nc1 (stereo unspecified),-18.23%
24,CNC(=O)[C@H]1CO[C@H]2CCN(c3ncc(F)cn3)C[C@H]2C1.O=C(O)C(F)(F)F,80.41%

row,SMILES,Percent Effect
1,CCOC(=O)NCCC(=O)NCc1ccc(Oc2cccc(F)c2)nc1,3.713%
2,CC(C)n1c(=O)c2sccc2n(CC(=O)Nc2ccccc2)c1=O,126.1%
3,O=C(Cn1cccn1)N1CCC(c2nnc(C(F)(F)F)o2)CC1,121.4%
4,O=C(NC1CCOC1)c1cccc(S(=O)(=O)NCCCc2ncc[nH]2)c1 (stereo unspecified),-8.272%
5,Cn1cccc1C(=O)N1CCC2(CCCN(CC3CCC3)C2=O)C1 (stereo unspecified),0%
6,N#Cc1cccc(CN2C[C@H](OCC3CCOCC3)[C@H]3COC[C@H]32)c1.O=C(O)C(F)(F)F,-3.694%
7,Cc1cc(CN(C)CC2CC(C3CCCCC3)=NO2)no1 (stereo unspecified),7.354%
8,CCC(C)N(Cc1ccncc1)Cc1cccc(Cn2cccn2)c1 (stereo unspecified),-14.79%
9,CC(C)CNC(=O)CN(Cc1ccc(F)cc1)S(C)(=O)=O,96.65%
10,CC(=O)N1CCC(c2cccc(NC3CCOCC3)n2)CC1,84.73%
11,O=C(O)CCc1cc2n(n1)CCCN(C(=O)c1ccc(Cl)s1)C2,-14.6%
12,CC(C)NC(=O)c1ccc2c(c1)C(c1nc[nH]n1)CN2S(C)(=O)=O (stereo unspecified),2.921%
13,Cc1ccc(CN2CCc3onc(C(=O)NC(C)C)c3C2)o1.O=C(O)C(F)(F)F,106.2%
14,CN(Cc1ccsc1)Cc1ccc(C2CCCCO2)o1 (stereo unspecified),10.63%
15,COc1cccc(-n2c(SCC(=O)O)nnc2-c2cn[nH]c2)c1,1.781%
16,CC(C)(C)C(=O)NCCC(=O)NS(=O)(=O)c1ccc2c(c1)OCCO2,-7.979%
17,COc1ccccc1CN1C(=O)O[C@@H]2CN(C(C)C)C[C@@H]21,11.8%
18,Cc1nc(NC2(CN3CCCCC3)CCCCC2)c2cnn(C)c2n1,98.05%
19,CCc1cc(=O)[nH]c(SCc2ccccn2)n1,161.3%
20,CN(C)c1ccc(NC(=O)N2CCCCC2c2ncc[nH]2)cn1 (stereo unspecified),3.844%
21,Cc1nc(COC[C@H]2CC[C@H]3[C@H](CCN3C(N)=O)O2)cs1,-9.234%
22,COc1c(C(=O)NC(C)CC(=O)c2cccs2)c(C)nn1C (stereo unspecified),88.78%
23,c1csc(CN2CCCN(c3ccc(Cn4ccnc4)cn3)CC2)c1,106.4%
24,CNC(=O)CN1CCC(CN(C)CCSc2ccccc2)CC1,112.7%

row,SMILES,Percent Effect
1,COCCC(=O)N1CCc2c(CNc3ncccn3)cncc2C1.Cl,-6.28%
2,COCCn1cc2c(n1)C(CNCc1cccc(OC)c1)OCC2.O=C(O)C(F)(F)F (stereo unspecified),125%
3,CN(C)Cc1cc(C2CCCCN2S(=O)(=O)Cc2ccccc2)nn1C.Cl (stereo unspecified),133.2%
4,CC(C)(C)OC(=O)N1CSC[C@@H]1C(=O)NCc1ccsc1,-2.991%
5,O=C(NCCc1cccc(O)c1)NC1CCN(c2ccccc2)C1=O (stereo unspecified),-1.396%
6,CC(C#N)NS(=O)(=O)c1cccc(C(C)C)c1 (stereo unspecified),0.8918%
7,Cc1oc(C)c(C(=O)NS(=O)(=O)c2ccc3c(c2)OCCCO3)c1C,0.6682%
8,CC(C)c1nnc(NC(=O)CCc2cc(F)ccc2F)[nH]1,-72.05%
9,CCCc1cc(CN(C)C2CSCCSC2)n[nH]1,-33.01%
10,CN(Cc1ccccc1NCc1cccnc1)C(=O)c1cccs1,7.108%
11,COCCCn1nnc(C2(NC(=O)c3ccccc3)CCCC2)n1,-42.57%
12,O=C(NCCc1nnc[nH]1)Nc1cccc(SC(F)F)c1,-17.31%
13,O=C(CC1CCCC1)N[C@H]1CN(Cc2c[nH]cn2)C[C@@H]1C1CC1,-0.5907%
14,COCC(=O)NCc1cc2n(n1)CCCN(CCCC1CCCC1)C2,3.539%
15,Cc1nc(S(=O)(=O)N2CCc3[nH]nc(CCC(C)C)c3C2)cn1C,14.04%
16,CCc1nc2c(c(N(C)Cc3nncn3CCOC)n1)CCNCC2,0.734%
17,COC(=O)NC1(C(=O)NCc2ccc(-c3ccn[nH]3)cc2)CCCC1,-10.61%
18,Cc1ncncc1C(=O)N1CCCN(Cc2ncc(Cl)n2C)CC1,13.88%
19,CC(C)Cn1cc(NC(=O)c2cccc(N(C)C)c2)cn1,-6.196%
20,CN1CCCn2c(nc(CNS(=O)(=O)C3CC3)cc2=O)C1.O=C(O)C(F)(F)F,-4.96%
21,CC(C)Nc1nc2c(c(NC3CC3)n1)CN(C(=O)c1ccncc1)CC2,1.63%
22,COc1ccc(C2CCCN2C(=O)c2csc(NC(C)=O)n2)cc1 (stereo unspecified),-0.5039%
23,Cn1cccc1C(=O)N1CCC2(CCN(C(=O)c3cccnc3)C2)CC1.O=C(O)C(F)(F)F,51.82%
